# Experimental data taken from PubChem BioAssay.
# Values without a mark were called inactive. Where a call stands in place of a potency, no number is given. For some assays here: Potency and affinity values are given separately. Active and inactive are the calls of the source. Unless noted, the rule behind the calls is not given here.
# How the values were obtained:
# [1] = antimalarial activity against Dd2 strain (AID 2302;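 active = growth inhibition above 50% at the single 2 µM test dose, taken to imply half-maximal potency below 2 µM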); details: P. falciparum Dd2 in RBCs, LDH growth readout, 72 h; at 2 µM; stronger effect = higher value
# [2] = HepG2 cytotoxicity, primary screen, cytotoxicity control for P. falciparum antimalarial project, cell-based, ATP luminescence (AID 2303;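 active = inhibition above 50%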); details: HepG2 viability, 24-48 h, at 10 µM, stronger effect = higher value
# [3] = molecular target: L-lactate dehydrogenase (Plasmodium falciparum (isolate CDC / Honduras)) (UniProt Q27743); test: PfLDH activity inhibition – cell lysate, 3D7 strain, counter-screen for P. falciparum growth inhibition project (AID 2304); details: P. falciparum 3D7 crude extract, LDH APAD/NBT absorbance; at 2 µM; stronger effect = higher value
# Chain of L-lactate dehydrogenase (Plasmodium falciparum (isolate CDC / Honduras)) (Q27743 whole entry, looked up): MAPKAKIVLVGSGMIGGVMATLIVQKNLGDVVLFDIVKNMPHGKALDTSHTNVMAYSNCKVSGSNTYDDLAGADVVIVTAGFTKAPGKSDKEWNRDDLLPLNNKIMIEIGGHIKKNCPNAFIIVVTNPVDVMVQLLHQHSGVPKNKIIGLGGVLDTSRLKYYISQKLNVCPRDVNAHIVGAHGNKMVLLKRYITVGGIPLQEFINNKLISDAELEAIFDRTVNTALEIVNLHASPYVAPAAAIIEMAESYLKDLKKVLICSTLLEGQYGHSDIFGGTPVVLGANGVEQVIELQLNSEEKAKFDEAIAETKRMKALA
# [4] = inhibition of 3D7 malaria parasite growth – strain 3D7 (AID 2306); details: P. falciparum 3D7 erythrocytic growth, LDH absorbance, 72 h; at 2 µM; stronger effect = higher value
# [5] = molecular target: Calcium-dependent protein kinase 1 (Plasmodium falciparum (isolate 3D7)) (UniProt P62344); test: PfCDPK1 kinase inhibitors, biochemical, TCAMS library (AID 1159585; cut-off not given, nearly all actives have IC50 up to about 0.98 µM;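 note: inhibitors leave more ATP so luminescence rises with inhibition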); details: recombinant PfCDPK1, Kinase-Glo ATP depletion luminescence
# Chain of Calcium-dependent protein kinase 1 (Plasmodium falciparum (isolate 3D7)) (P62344 whole entry, looked up): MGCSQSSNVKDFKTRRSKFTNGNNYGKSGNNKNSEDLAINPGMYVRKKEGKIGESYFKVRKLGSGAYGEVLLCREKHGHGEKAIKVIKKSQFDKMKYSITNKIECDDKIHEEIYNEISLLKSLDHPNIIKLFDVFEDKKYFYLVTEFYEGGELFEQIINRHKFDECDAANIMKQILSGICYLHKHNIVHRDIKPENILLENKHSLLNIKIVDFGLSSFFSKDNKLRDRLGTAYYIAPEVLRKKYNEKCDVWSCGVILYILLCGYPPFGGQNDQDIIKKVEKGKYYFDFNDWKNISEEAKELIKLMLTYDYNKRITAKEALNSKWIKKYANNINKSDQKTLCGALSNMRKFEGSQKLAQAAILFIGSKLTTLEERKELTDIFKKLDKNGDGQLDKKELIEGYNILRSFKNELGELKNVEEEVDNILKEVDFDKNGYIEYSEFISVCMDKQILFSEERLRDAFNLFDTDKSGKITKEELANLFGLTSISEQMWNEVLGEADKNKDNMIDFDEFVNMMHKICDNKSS
# [6] = molecular target: Plasmodium falciparum protein kinase 6 (PK6, PF3D7_1337100) (UniProt Q8IDW1); test: PfPK6 kinase inhibitors, biochemical, TCAMS library (AID 1159586); details: recombinant PfPK6, Kinase-Glo ATP depletion luminescence
# Chain of Plasmodium falciparum protein kinase 6 (PK6, PF3D7_1337100) (Q8IDW1 1-305): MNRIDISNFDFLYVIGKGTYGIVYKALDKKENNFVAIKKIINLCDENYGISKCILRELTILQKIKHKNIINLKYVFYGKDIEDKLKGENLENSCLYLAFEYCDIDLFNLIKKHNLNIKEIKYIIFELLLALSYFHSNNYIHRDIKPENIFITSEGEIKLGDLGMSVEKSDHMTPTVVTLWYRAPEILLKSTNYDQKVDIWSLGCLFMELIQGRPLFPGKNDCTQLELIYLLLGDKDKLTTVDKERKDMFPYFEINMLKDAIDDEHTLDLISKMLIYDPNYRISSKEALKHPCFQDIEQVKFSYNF
# [7] = molecular target: Protein kinase 7 (PK7), Plasmodium falciparum 3D7 (PF3D7_0213400) (UniProt Q7YTF7); test: inhibition of Plasmodium PK7 catalytic activity – biochemical, TCAMS antimalarial set, Kinase-Glo luminescence (AID 1159587); details: recombinant PfPK7, Kinase-Glo ATP depletion luminescence
# Chain of Protein kinase 7 (PK7), Plasmodium falciparum 3D7 (PF3D7_0213400) (Q7YTF7 1-343): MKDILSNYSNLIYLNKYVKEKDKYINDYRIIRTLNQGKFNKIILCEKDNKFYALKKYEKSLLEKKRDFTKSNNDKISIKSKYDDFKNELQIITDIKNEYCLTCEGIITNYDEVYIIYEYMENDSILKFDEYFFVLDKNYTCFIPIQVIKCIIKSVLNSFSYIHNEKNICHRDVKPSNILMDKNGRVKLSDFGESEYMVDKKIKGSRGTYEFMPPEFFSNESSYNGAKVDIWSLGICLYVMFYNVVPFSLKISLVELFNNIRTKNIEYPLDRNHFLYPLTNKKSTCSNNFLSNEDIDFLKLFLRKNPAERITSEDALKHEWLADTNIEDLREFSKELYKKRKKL
# [8] = molecular target: Calcium-dependent protein kinase 4 (Plasmodium falciparum (isolate 3D7)) (UniProt Q8IBS5); test: PfCDPK4 kinase inhibitors, biochemical, TCAMS library (AID 1159588; cut-off not given, nearly all actives have IC50 up to about 0.91 µM); details: recombinant PfCDPK4, Kinase-Glo ATP depletion luminescence
# Chain of Calcium-dependent protein kinase 4 (Plasmodium falciparum (isolate 3D7)) (Q8IBS5 whole entry, looked up): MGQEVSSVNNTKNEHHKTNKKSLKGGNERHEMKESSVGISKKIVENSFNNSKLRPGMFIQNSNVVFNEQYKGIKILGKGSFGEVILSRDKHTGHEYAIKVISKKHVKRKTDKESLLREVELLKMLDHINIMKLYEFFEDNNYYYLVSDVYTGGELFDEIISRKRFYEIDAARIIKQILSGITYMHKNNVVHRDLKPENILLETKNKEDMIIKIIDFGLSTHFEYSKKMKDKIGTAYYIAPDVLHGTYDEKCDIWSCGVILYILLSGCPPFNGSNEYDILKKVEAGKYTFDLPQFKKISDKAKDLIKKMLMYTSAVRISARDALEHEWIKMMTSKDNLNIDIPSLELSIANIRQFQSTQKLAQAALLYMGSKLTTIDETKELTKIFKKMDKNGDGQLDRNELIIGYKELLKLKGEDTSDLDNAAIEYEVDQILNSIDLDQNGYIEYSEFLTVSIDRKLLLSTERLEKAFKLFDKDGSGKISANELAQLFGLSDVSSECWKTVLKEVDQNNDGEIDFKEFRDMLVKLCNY
SMILES,growth inhibition [1],inhibition [2],inhibition [3] [%],growth inhibition [4],outcome [5],outcome [6],outcome [7],outcome [8]
CCc1ccc(-n2c(NC(=O)c3ccccc3)nc3ccc(S(=O)(=O)NC(C)C(C)C)cc32)cc1 (stereo not given),-4%,48%,0,88% (active),inactive,inactive,inactive,inactive
O=C(NCc1ccc(Cl)c(Cl)c1)c1ccc(-c2nc3ccc(F)cc3[nH]2)cc1,9%,0%,1,93% (active),inactive,inactive,inactive,inactive
Cc1cc(CNCCCCCCNCc2ccc(-c3ccccc3)cc2)ccc1O,-2%,90% (active),-3,98% (active),inactive,inactive,inactive,inactive
COc1ccc2nc3cc(Cl)ccc3c(NCCCN3CCNCC3)c2c1,74% (active),18%,-3,104% (active),inactive,inactive,inactive,inactive
COc1ccc(CNc2nccc3ccc(-c4ccc5nccn5c4)cc23)cc1,47%,17%,-4,95% (active),inactive,inactive,inactive,inactive
C[C@@H](NCCc1cccc(Cl)c1)[C@@H](O)c1ccc(OCCCCCCOc2ccc([C@H](O)[C@@H](C)NCCc3cccc(Cl)c3)cc2)cc1,100% (active),96% (active),-1,100% (active),inactive,inactive,inactive,inactive
CCOc1ccc(C(=O)Nc2ccc(-c3nc4ccccc4[nH]3)cc2)cc1[N+](=O)[O-],70% (active),22%,4,100% (active),inactive,inactive,inactive,inactive
C=CCc1cc(Cc2cnc(N)nc2N)c2ccc(C)nc2c1OC,-1%,11%,-4,96% (active),inactive,inactive,inactive,inactive
COc1cccc(OC)c1CN1CCC(N(C)CCCCCCCCCN2CCC(OC(=O)Nc3ccccc3-c3ccccc3)CC2)CC1,98% (active),100% (active),-1,98% (active),inactive,inactive,inactive,inactive
CC1CN(Cc2ccccc2)CCN1c1ccc(NC(=O)c2ccc(F)cc2)cc1 (stereo not given),89% (active),-6%,-5,87% (active),inactive,inactive,inactive,inactive
CN(C)C(=O)O[C@@H]1CN[C@H](C#Cc2cc3ncnc(Nc4ccc5c(cnn5Cc5cccc(F)c5)c4)c3s2)C1,68% (active),0%,7,97% (active),inactive,inactive,inactive,inactive
O=C(NC1CCN(Cc2ccccc2)CC1)c1ccc(-c2nc3cc(Cl)c(F)cc3[nH]2)s1,99% (active),28%,3,101% (active),inactive,inactive,inactive,inactive
O=C(CC1NC(=O)c2ccccc21)Nc1ccc(-c2cccc(-c3nc4ccc(C(F)(F)F)cc4[nH]3)c2)cc1 (stereo not given),36%,69% (active),-4,95% (active),inactive,inactive,inactive,inactive
CN1CCCN(c2ccnc3cc4c(cc23)N(C(=O)c2ccc(Cl)cc2Cl)CC4)CC1,51% (active),6%,-2,100% (active),inactive,inactive,inactive,inactive
COc1c(C2CCN(CCCCNC(=O)c3ccc(C)c(-c4ccc(C(F)(F)F)cc4)c3)CC2)ccc2c1CCCC2,79% (active),76% (active),-5,86% (active),inactive,inactive,inactive,inactive
CCS(=O)(=O)c1ccc(-c2cnc3[nH]cc(-c4ccc(N)cc4)c3c2)cc1,99% (active),24%,-5,92% (active),inactive,inactive,inactive,inactive
CCN(CCO)CCc1cccc(Nc2nccc(-c3c(-c4ccc(NC(=O)C(C)(C)C)cc4)nn4ccccc34)n2)c1,96% (active),62% (active),4,101% (active),inactive,inactive,inactive,inactive
Cc1cc(Nc2ccc(OCc3ccccc3Cl)cc2)c2cc(Cl)ccc2n1,58% (active),33%,5,100% (active),inactive,inactive,inactive,inactive
CC1(C)[C@H]2CC[C@@H](CNc3nc(NCC(=O)Nc4ccc5ccccc5c4)nc(N4CCC(N5CCCC5)CC4)n3)[C@@H]1C2,20%,6%,-5,93% (active),inactive,inactive,inactive,inactive
Fc1ccc(-c2cc3ncnc(N4CCN(CCN5CCCC5)CC4)c3s2)cc1,40%,25%,-1,98% (active),inactive,inactive,inactive,inactive

SMILES,growth inhibition [1],inhibition [2],inhibition [3] [%],growth inhibition [4],outcome [5],outcome [6],outcome [7],outcome [8]
Cc1ccccc1Nc1nc(Nc2ccccc2)c2ccccc2n1,21%,19%,-8,103% (active),inactive,inactive,inactive,inactive
CC(C)N(Cc1ccc(-c2ccc(C(F)(F)F)cc2)cc1)C(=O)Cn1c(SCc2cccc(F)c2F)cc(=O)c2cc(CN3CCCCC3)ccc21,59% (active),97% (active),-8,103% (active),inactive,inactive,inactive,inactive
Oc1ccccc1CNCC12CC3CC(CC(C3)C1)C2,99% (active),-4%,5,98% (active),inactive,inactive,inactive,inactive
Cc1ccc(-n2cc(CNCC3CCN(CCO)CC3)c(-c3ccc(F)cc3)n2)cc1,18%,29%,-1,91% (active),inactive,inactive,inactive,inactive
COc1cc2nc(N3CC(C)N(C(=O)Cc4ccc(-c5ccccc5)cc4)C(C)C3)nc(N)c2cc1OC (stereo not given),12%,26%,-5,100% (active),inactive,inactive,inactive,inactive
O=C(Nc1ccc2c(c1)OCO2)c1cc(-c2cccnc2)nc2ccc(Cl)cc12,41%,9%,-3,89% (active),inactive,inactive,inactive,inactive
COc1cc2ccccc2cc1CCNCCCCNCCc1cc2ccccc2cc1OC,38%,100% (active),2,99% (active),inactive,inactive,inactive,inactive
O=S(=O)(c1ccc2cc[nH]c2c1)N1CCC[C@@H]1CCN1CCC(c2c[nH]c3cnccc23)CC1,0%,13%,0,95% (active),inactive,inactive,inactive,inactive
CC(=O)Nc1nc(-c2ccccc2)[nH]c1C(N)=O,-2%,10%,4,99% (active),inactive,inactive,inactive,inactive
CNS(=O)(=O)Cc1ccc(Nc2nccc(Nc3cccc4c3cnn4C(=O)Nc3ccccc3)n2)cc1,5%,45%,1,89% (active),inactive,inactive,inactive,inactive
CCCC(=O)c1cnc2c(OCCCc3cnc[nH]3)cccc2c1Nc1c(C)cccc1C,14%,20%,3,98% (active),inactive,inactive,inactive,inactive
O=C(Cc1cccs1)NC(CCCN1CCC(Oc2cccc(Cl)c2)CC1)c1ccc(Cl)c(Cl)c1 (stereo not given),70% (active),39%,3,86% (active),inactive,inactive,inactive,inactive
COc1ccccc1CCNc1nc(C)cc(N[C@@H](CC(C)C)C(=O)Nc2ccccc2)n1,76% (active),16%,-2,101% (active),inactive,inactive,inactive,inactive
O=C(Nc1ccc(CCNCCCc2ccccc2)cc1)Nc1ccc(Cl)c(Cl)c1,99% (active),33%,-1,100% (active),inactive,inactive,inactive,inactive
CCCCN(CCCC)CC(O)c1cc(-c2ccc(Cl)cc2)nc2c(Cl)cc(Cl)cc12 (stereo not given),97% (active),-12%,1,97% (active),inactive,inactive,inactive,inactive
CCCC1(NC[C@@H](O)[C@H](Cc2ccccc2)NC(=O)c2cc(NCC)cc(N3CCCCS3(=O)=O)c2)CCCC1,97% (active),-1%,-5,101% (active),inactive,inactive,inactive,inactive
CC(=O)c1cccc(NC(=O)NC2CCN(CCCCCNC(=O)/C=C/c3ccc(Cl)c(Cl)c3)CC2)c1,1%,7%,1,94% (active),inactive,inactive,inactive,inactive
NC(=O)c1ccccc1OCC(=O)Nc1cccc(-c2cccc(-c3nc4ccccc4[nH]3)c2)c1,46%,23%,3,88% (active),inactive,inactive,inactive,inactive
Cc1cccc(C(=O)N2CCN(Cc3cccc(NC(=O)c4ccco4)c3)CC2)c1,79% (active),7%,1,94% (active),inactive,inactive,inactive,inactive
Cc1[nH]c(C)c(-c2ccc(-c3ccc(F)cc3)nc2)c(=O)c1Br,96% (active),15%,0,97% (active),inactive,inactive,inactive,inactive
